Inconclusive results are not listed. Where a call stands in place of a potency, no number is given. Values without a mark were called inactive. Activity calls are given as the source filed them. The call rests on the fitted dose curve; in most records, active means well fitted inhibition curve with a large enough effect; inconclusive means small, poorly fitted or top-dose-only effect; inactive means flat fitted curve, though single readings scatter.
Test: P-glycoprotein substrates identified in KB-8-5-11 adenocarcinoma cell line, qHTS therapeutic library screen (AID 1346987); further: nearly all actives have a fitted effect of over 65% in size
Details: KB-8-5-11 (P-gp overexpressing) viability, CellTiter-Glo, 72 h; series mostly up to 44.5 µM
How it was run: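 Luminescence from CellTiter-Glo, read 5 min after addition, quantified survival of KB-8-5-11 (P-gp-overexpressing) cells exposed to compounds for 72 h. AC50 was derived from concentration-response curves.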
Potency means the concentration at half of the fitted maximal effect.

Structure (SMILES)	Potency	outcome	activity change, negative = cytotoxicity
C[S+](CC[C@H](N)C(=O)[O-])C[C@H]1O[C@@H](n2cnc3c(N)ncnc32)[C@H](O)[C@@H]1O (stereo partly specified)	inactive		
C=C1CCC2C(C)(C)C(O)CCC2(C)C1CCC(C)CCO (stereo unspecified)	inactive		
O=C(COc1cccc2c(=O)[nH]ccc12)c1ccccc1	inactive		
OC1CCC(Nc2ncc3nc(Nc4c(F)cc(F)cc4F)n([C@H]4CCOC4)c3n2)CC1 (stereo partly specified)	inactive		
Cc1[nH]nc(C(F)(F)F)c1Cc1sc2c(c1C(=O)N1C[C@](C)(O)CO1)c(=O)n(C)c(=O)n2C(C)C	inactive		
CC1(C)CC[C@]2(C(=O)OC3OC(CO)C(O)C(O)C3O)CC[C@]3(C)C(=CCC4[C@@]5(C)CC[C@H](OC6OC(C(=O)O)C(O)C(OC7OC(CO)C(O)C(O)C7O)C6O)C(C)(C)C5CC[C@]43C)C2C1 (stereo partly specified)		inactive [at 9.29 µM]	
C=C(C(=O)O)C1CCC2(C)CCC(O)C(C)(O)C2C1 (stereo unspecified)	inactive		
CC1(C)CC[C@]2(CO[C@@H]3O[C@H](CO)[C@@H](O)[C@H](O)[C@H]3O)[C@@H](O)C[C@]3(C)C(=CCC4[C@@]5(C)CC[C@H](O[C@@H]6O[C@H](CO[C@@H]7O[C@H](CO[C@@H]8OC[C@@H](O)[C@H](O)[C@H]8O)[C@@H](O)[C@H](O)[C@H]7O)[C@@H](O)[C@H](O)[C@H]6O)C(C)(C)C5CC[C@]43C)[C@@H]2C1 (stereo partly specified)			1.76% [at 9.29 µM]
CN=C(N)NCCCCC/C=C(/C)CC(C)C1OC(=O)C(C)C(O)/C=C/C(C)C(O)CC(O)C(C)C(O)CCC(C)C(O)CC2(O)OC(CC(OC(=O)CC(=O)O)CC(O)CC(O)C(C)C(O)/C(C)=C/CCC1C)CC(O)C2O (stereo unspecified)		inactive [at 9.29 µM]	
CCOc1cc(CC(=O)NC(CC(C)C)c2ccccc2N2CCCCC2)ccc1C(=O)O (stereo unspecified)	inactive		
C[C@H](O)[C@H](O)/C=C/c1cccc(O)c1CO	inactive		
C/C=C(/COC(=O)/C(C)=C/C)C(=O)OC(CC)c1ccc(OC)c(OC)c1 (stereo unspecified)	inactive		
C=CC(C)(C)c1[nH]c2ccccc2c1C[C@@H]1NC(=O)[C@H](Cc2c[nH]c3ccccc23)NC1=O	inactive		
COc1ccc(CNC(=O)c2sc3nc(C)cc(C)c3c2N)cc1	inactive		
CC(=O)N[C@@H](CCCCN)C(=O)N(C)[C@@H](CC(C)C)C(=O)N[C@H](C(=O)N(C)[C@@H](Cc1ccccc1)C(=O)N[C@H](Cc1ccccc1)C(N)=O)C(C)C		inactive [at 5.11 µM]	
C/C=C/C=C/[C@@H]1O[C@](O)([C@H](CC)C(=O)NC/C=C/C=C(\C)[C@@H](OC)[C@@H](C)C2OC(/C=C/C=C/C=C(\C)C(=O)c3c(O)cc[nH]c3=O)[C@H](O)[C@@H]2O)[C@H](O)[C@H](O)C1(C)C (stereo partly specified)	inactive		
OCCc1ccc(O[C@@H]2O[C@H](CO)[C@@H](O)[C@H](O)[C@H]2O)cc1	inactive		
CC(=O)O[C@@H]1[C@H](O[C@@H]2O[C@@H](CO)[C@H](O)[C@H]2O)[C@@H](O[C@@H]2O[C@@H](C)[C@H](O[C@@H]3OC[C@@H](O)[C@H](O)[C@H]3O)[C@@H](O)[C@H]2O)[C@H](OC(=O)[C@]23CCC(C)(C)C[C@H]2C2=CCC4[C@@]5(C)CC[C@H](O[C@@H]6O[C@H](C(=O)O)[C@@H](O)[C@H](O)[C@H]6O[C@@H]6O[C@H](CO)[C@H](O)[C@H](O)[C@H]6O)[C@@](C)(C=O)C5CC[C@@]4(C)[C@]2(C)CC3)O[C@@H]1C (stereo partly specified)		inactive [at 9.29 µM]	
OCC(CO[C@@H]1O[C@H](CO)[C@@H](O)[C@H](O)[C@H]1O)c1ccc2c(c1)OCO2 (stereo partly specified)	inactive		
CO[C@@H](C)Cn1c(=O)n(C)c2cnc3ccc(-c4cncc(C(C)(C)O)c4)cc3c21	0.651 µM (active)		
CC1(C)CC2C=C(C(=O)O)C3COC(=O)C(O)(CO)C23C1 (stereo unspecified)	inactive		
CC(=O)N[C@@H](C(=O)O[C@H]1CCC(C)(C)[C@@H]2CCC3=C(COC3=O)[C@@]12C)C(C)C	inactive		
Cc1cc(C)c(CNC(=O)c2cc(-c3ccc(CN4CCOCC4)cc3)cc3c2cnn3C2CCCC2)c(=O)[nH]1	inactive		
C[C@H](NC(=O)CCc1nc2ccccc2c(=O)[nH]1)c1ccccc1	inactive		
C=C1C(=O)O[C@@H]2/C=C(\C)C(=O)/C=C/[C@](C)(O)C[C@@H](OC(=O)C(C)C)[C@@H]12	4.53 µM (active)		
COc1ccc(-c2ccc(-c3cn(C(=O)N4CCCCC4c4ccccc4)nn3)cc2)cc1 (stereo unspecified)	inactive		
